Source: PubChem BioAssay
Cruzain inh Det: qHTS Assay for Promiscuous and Specific Inhibitors of Cruzain (with detergent) | purified cruzain, Z-FR-AMC fluorescence, 0.01% Triton | Potency, µM, usual class: inhibitors | Cruzipain (Trypanosoma cruzi), P25779 | hit rate 0.43% among 200,000; further: nearly all actives have a fitted effect of over 40% in size
Target sequence (P25779 123-467 limits assumed): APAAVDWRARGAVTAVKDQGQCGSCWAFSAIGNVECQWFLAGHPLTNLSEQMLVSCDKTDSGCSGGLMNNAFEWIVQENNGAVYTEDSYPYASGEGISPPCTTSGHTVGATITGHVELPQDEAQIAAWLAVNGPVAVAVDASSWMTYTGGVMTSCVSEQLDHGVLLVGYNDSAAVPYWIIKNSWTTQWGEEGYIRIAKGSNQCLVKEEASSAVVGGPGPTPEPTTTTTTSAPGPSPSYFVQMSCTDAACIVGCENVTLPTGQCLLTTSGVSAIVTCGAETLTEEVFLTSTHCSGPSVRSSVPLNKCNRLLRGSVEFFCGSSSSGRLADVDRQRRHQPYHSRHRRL
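Detergent-containing arm of a paired screen for aggregation-based inhibition: 0.01% Triton X-100 present. Cruzain at 1.5 nM cleaved 2 uM Z-FR-AMC at pH 5.5 with 5 mM DTT; AMC fluorescence gain over 60 s measured activity.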
Cruzain inh noDet: qHTS Assay for Promiscuous and Specific Inhibitors of Cruzain (without detergent). Cruzipain (Trypanosoma cruzi), P25779. purified cruzain, Z-FR-AMC fluorescence, no detergent. Potency, µM, usual class: inhibitors. hit rate 2.3% among 200,000. AID 1476, 2009; further: nearly all actives have a fitted effect of over 40% in size
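Detergent-free condition (0.00005% Triton X-100) in acetate buffer pH 5.5 with DTT. 1.5 nM enzyme and compound were pre-mixed 15 min, then 2 uM Z-FR-AMC substrate added; reaction progress from fluorescence change between first and third reads (60 s).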
Numbers stand for hits; - = inactive; ? = inconclusive. In the library only some 2.4% were active in any assay of this set; here they are far more common. The call rests on the fitted dose curve; in most records, active means well fitted curve in the direction sought with a large enough effect; inconclusive means small, poorly fitted or top-dose-only effect, or another doubt; inactive means no such curve, though single readings can be large; an effect the other way counts as inactive or inconclusive.

SMILES	Cruzain inh Det	Cruzain inh noDet
Cc1cccc(C)c1NCc1nnc(SCC(=O)Nc2nc(-c3ccccc3)cs2)n1-c1ccccc1	-	?
N#Cc1cccc(-n2c(-c3ccccc3)nnc2-c2ccccc2)c1C#N	-	?
CSCCC(NS(=O)(=O)c1ccc2c(c1)oc(=O)n2C)C(=O)N1CCN(c2cc(Cl)ccc2C)CC1 (configuration not stated)	-	-
COc1cccc(/C=N/NC(=O)c2nc(-c3ccccc3)cc(-c3ccccc3)n2)c1O	-	13µM
O=C1C(c2ccc(F)cc2)N(CCc2ccc(Cl)cc2)C(=O)CN1C1CCCCCC1 (configuration not stated)	-	-
c1cncc(-c2nnc(SCc3nc4ccccc4[nH]3)o2)c1	-	?
CCOc1ccc(-c2cccc(NS(=O)(=O)c3ccccc3C(F)(F)F)c2)nn1	-	-
Cc1ccc(NC(=S)NCc2ccc3[nH]c4c(c3c2)CCCC4)cc1	-	31.6µM
CCN(CC)S(=O)(=O)c1ccc(C(=O)NCCSc2c(-c3ccccc3)[nH]c3ccccc23)cc1	-	?
Cc1ccccc1NCc1ccc(O)c2ncccc12	-	-
Cc1ccc(Cl)cc1N1CCN(S(=O)(=O)c2ccc3[nH]c4c(c3c2)CCCCC4)CC1	-	5.01µM
O=C(Nc1nc2ccc(F)cc2s1)C1CCN(S(=O)(=O)c2cc([N+](=O)[O-])ccc2Cl)CC1	-	10µM
COc1ccc(C(C)=O)cc1CSc1nc2ccccc2c(=O)n1-c1ccccc1	-	-
O=[N+]([O-])c1cc2c(cc1/C=N/Nc1nc(N3CCCC3)nc(N3CCCC3)n1)OCO2	-	-
CCOc1ccc2nc(NC3=NC(C)(C)C=C(C)N3)nc(C)c2c1	28µM	16µM
CSc1ccc(/C=c2\s/c(=C\C(=O)C(C)(C)C)n(CC(=O)NCCC3=CCCCC3)c2=O)cc1	-	3.2µM
COc1ccc(/C=N/NC(=S)Nc2ccccc2)cc1COc1ccc(F)cc1F	-	7.9µM
CC(C)(C)OC(=O)N1CCC(c2c(C(=O)N3CCN(Cc4ccccc4)CC3)cnn2-c2cccc(Cl)c2)CC1	-	?
CCCn1c(=N)c(C(=O)NCc2cccnc2)cc2c(=O)n3ccccc3nc21	-	-
COc1ccc(CCNc2ccncn2)cc1OC	-	-
Nc1ccc(C(=O)n2c3ccccc3c3ccccc32)cc1	-	25.1µM
N#Cc1ccc(CN2CC3(CCN(C(=O)c4cccc(F)c4)CC3)C2)cc1	-	-
N#CC1=C(N)N(c2cccc(Cl)c2)C2=C(C(=O)CCC2)C1c1cc(CN2CCOCC2)cs1 (configuration not stated)	-	-
O=C(CSCc1ccc(F)cc1)N1CCN(c2ccccc2F)CC1	-	-
CCOC(=O)C(NC(=O)CCC(=O)Nc1ccc(S(N)(=O)=O)cc1)C(O)c1ccccc1 (configuration not stated)	-	-
SMILES	Cruzain inh Det	Cruzain inh noDet
O=C(CSc1nc(-c2ccc(F)cc2)[nH]c1-c1ccccc1)Nc1ccccc1	-	-
CC(=O)c1cc2c(cc1N/C(=N/S(=O)(=O)c1ccc(Cl)cc1)c1ccc(F)cc1)OCO2	-	-
CCNc1cc2oc(=O)c(CN3CCOCC3)c(C)c2cc1C	28µM	?
O=C(CSC(=S)N1CCCCC1)Nc1nc(-c2ccccc2)c(-c2ccccc2)o1	-	?
COCCOc1cc(NC(=O)c2sccc2Oc2ccc([N+](=O)[O-])cc2F)c(Cl)cc1Cl	-	16µM
COc1ccc(C2C(C#N)=C(N)Nc3nc4ccccc4n32)cc1 (configuration not stated)	-	?
COc1ccc(/C=C/c2nc(C#N)c(NCCc3ccc(OC)c(OC)c3)o2)cc1OC	-	-
Cc1ccc(/C=C(\C#N)c2nn(-c3ccccc3)c(N)c2C#N)cc1	-	-
Cc1ccc2c(c1)c(=O)c(C(=O)c1ccncc1)cn2CC(=O)Nc1c(C)cccc1C	-	-
CC(/C=C1\SC(=S)N(NC(=O)c2ccccc2C)C1=O)=C\c1ccccc1	-	?
Cc1ccc(CCNC(=O)c2cn(C)c3ccc(S(=O)(=O)N4CCCCC4)cc3c2=O)cc1	-	-
COC(=O)c1ccc(C(NC(=O)OCc2ccccc2)/C(F)=C/[C@@H](C)C(=O)NCc2ccc(-c3ccccc3)cc2)cc1 (some centres not stated)	-	10µM
COc1ccc(OC)c(C2C=C(C34CC5CC(CC(C5)C3)C4)NC(=S)N2)c1 (configuration not stated)	-	25µM
COC(=O)[C@@H]1c2cc3c(c(O)c2[C@@H](O)C[C@]1(C)O)C(=O)c1c(O)cc2c(c1C3=O)O[C@H]1O[C@@]2(C)[C@@H](O)[C@H](N(C)C)[C@H]1O	-	-
CN(C(=O)Cn1c(=O)n(CCC(=O)NCc2ccc3c(c2)OCO3)c(=O)c2sccc21)c1ccccc1	-	-
O=C(CSc1nc2nccnc2c(=O)n1CCc1c[nH]c2ccccc12)Nc1ccccc1	-	-
CC(C)CSc1nnc2c(n1)[nH]c1ccccc12	-	-
N#Cc1c(NC(=O)CSc2ncnc3sccc23)oc(-c2ccco2)c1-c1ccco1	-	25µM
COc1ccc(NC(=O)c2ccc3c(c2)c(C)c(C)n3Cc2ccc(F)cc2)c(OC)c1	-	?
Cc1ccc(Cl)cc1NC(=O)CC1Sc2ccccc2NC1=O (configuration not stated)	-	-
O=C(Nc1ccc(O)c(-c2nc3ccccc3s2)c1)C1=COCCO1	-	-
CC(C)c1ccc(C(=O)Nc2ccc(-c3nc4ccccc4s3)c(Cl)c2)cc1	-	-
CC1CCc2c(sc(NC(=O)COC(=O)c3ccccc3NCc3ccco3)c2C#N)C1 (configuration not stated)	-	16µM
CCn1cc(C(=O)N2CCN(c3cccc(Cl)c3)CC2)c(=O)c2cc(S(=O)(=O)N3CCC(C)CC3)ccc21	-	?
CC(=O)c1ccc(NC(=O)CN2C(=O)CN(C)C(=O)c3ccccc32)cc1	-	-
SMILES	Cruzain inh Det	Cruzain inh noDet
Cc1cc([N+](=O)[O-])cc(C)c1OCC(=O)N/N=C/c1ccc(OC(=O)c2ccccc2Br)cc1	-	10µM
COC(=O)c1ccc(NC(=O)C(C)Sc2nc(=O)cc(N)n2CCc2ccccc2)cc1 (configuration not stated)	-	-
COc1ccc(C(=O)Nc2cccc(-c3cc4ccccc4oc3=O)c2)cc1[N+](=O)[O-]	-	10µM
O=C(Nc1ccc2nc(-c3ccco3)c(-c3ccco3)nc2c1)N1CCN(c2ccccn2)CC1	14µM	2.5µM
COc1ccc(NC(=O)Cn2c(=O)n(Cc3nc(-c4ccccc4)no3)c(=O)c3cc4c(cc32)OCO4)cc1Cl	-	?
COc1ccc(/C=C/C(=O)/C=C/c2ccc(OC)cc2OC)c(OC)c1	-	3.16µM
O=C1c2ccccc2-c2onc3c(Oc4ccccc4)cc(O)c1c23	-	20µM
O=[N+]([O-])c1ccc2ncccc2c1CCc1c([N+](=O)[O-])ccc2ncccc12	-	-
CCOc1ccc(C2c3[nH]c4ccccc4c3CCN2C(=O)CCC2CCCC2)cc1 (configuration not stated)	-	?
O=c1oc2c(CN3CCOCC3)c(O)ccc2c2c1CCC2	?	-
COc1ccccc1-c1cc(C(=O)N/N=C/c2cccs2)c2ccccc2n1	-	-
CCOc1ccc2c(C)nc(NC3=NC(C)(C)C=C(C)N3)nc2c1	16µM	16µM
C#C[C@@]1(O)CC[C@@H]2[C@@H]3CCC4=CC(=O)CC[C@@H]4[C@H]3CC[C@]21CC	-	-
COc1ccc(NC(=O)c2ccc3c(c2)N(Cc2cccc(Cl)c2)C(=O)c2ccccc2S3=O)cc1Cl (configuration not stated)	-	?
NC(=O)C/C=C\CC(N)=O	-	-
CCOc1ccc(NCc2nnc(SCC(=O)Nc3nc(-c4ccccc4)cs3)n2-c2ccccc2)cc1	-	25µM
